# Measured values published in PubChem BioAssay AID1053125 (Broad Institute, 2014).
# Results with a measured potency or affinity are listed apart. Active and inactive are the calls of the source.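 Rule for the calls: active = viability loss whose fitted half-maximal concentration is at most twice the top valid tested dose; inconclusive = flat curve with 30 to 70% loss, or poor fit; inactive = the rest.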
# Assay: viability loss in HepG2 liver cells – cell-based, ATP luminescence, cherry-pick, set 6, cytotoxicity control, dose response (AID 1053125);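 note: negative values mean loss of viability signal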
# Settings: ATP luminescence (CellTiter-Glo), 72 h; series mostly up to 26 µM; activity change, negative = cytotoxicity: at the top concentration
row,SMILES,"activity change, negative = cytotoxicity"
1,CCOC(=O)c1c2ccc(OCC(=O)NN)cc2n2ccccc12,-9.3% (inactive)
2,O=[N+]([O-])c1cccc(-c2n[nH]c(=S)n2-c2ccc(Br)cc2)c1,-13.9% (inactive)
3,CCN1C(=O)c2cccc3c(S(=O)(=O)N(C)C)ccc1c23,-11.1% (inactive)
4,CCn1c2ccccc2c(=O)c2ccccc21,-12.7% (inactive)
5,Cc1ccc(O)c(NC(=S)NC(=O)COc2ccc(Br)cc2)c1,13.5% (inactive)
6,CCc1nnc(NC(=O)c2ccc(-c3ccccc3F)o2)s1,-17% (inactive)
7,CCC(C)n1c(=N)c(C#N)cc2c(=O)n3cccc(C)c3nc21 (configuration not stated),-8.48% (inactive)
8,CCCCN(CCCC)CC(O)Cn1c2ccccc2c(=O)c2ccccc21 (configuration not stated),-21.4% (inactive)
9,COc1ccc(C2c3ccc(O)cc3Oc3ncn4nc(-c5ccccn5)nc4c32)cc1 (configuration not stated),-1.07% (inactive)
10,Cn1c(=N)c(S(=O)(=O)c2ccccc2)cc2c(=O)n3ccccc3nc21,-17% (inactive)
11,CCOC(=O)c1c(C)n(C)c2ccc(OCC(O)CN3CCC(C)CC3)cc12 (configuration not stated),-5.75% (inactive)
12,O=c1c2ccccc2n(CC(O)CN2CCCCC2)c2ccccc12 (configuration not stated),0.985% (inactive)
13,O=C(c1ccc(F)cc1)C1CCN(C(=O)Nc2ccccc2Cl)CC1,-1.49% (inactive)
14,CN1CCc2c(sc(NC(=O)C3CCCCC3)c2C(N)=O)C1,-14.3% (inactive)
15,CC1=C(C(=O)N2CCN(c3cc(C)ccc3C)CC2)C2(CCCCC2)OC1=O,-6.7% (inactive)
16,COCCCn1c(=N)c(C(=O)NC2CCCCC2)cc2c(=O)n3ccccc3nc21,-7.84% (inactive)
17,COc1ccccc1NS(=O)(=O)c1cc(NC(=O)CCNC(C)=O)ccc1C,-4.09% (inactive)
